Results with a measured potency or affinity are listed apart. Records with an inconclusive call do not appear. Activity calls are given as the source filed them. The rule behind the calls is not given here.

A short description of this assay: general cell-killing toxicity readout – plate reader, dry powder samples, cytotoxicity control for PAX8 inhibitor project, dose response (AID 743021). The note with it: cell line, non-specific cytotoxicity counter-screen; series mostly up to 35 µM.
Consider `CCOC(=O)Nc1ccc2c(c1)N(C(=O)CCN(CC)CC)c1ccccc1S2=O` (configuration not stated), for which the call was inactive. For the compound `COc1ccc(-c2nc3c(c(SCC(=O)Nc4cccc(O)c4)n2)Cc2c(CO)cnc(C)c2O3)cc1`, the outcome was inactive. In the case of `COC(=O)[C@]12CCCCC=C1N(Cc1ccc(Cl)cc1Cl)C(=O)[C@H](CC(=O)N1CCN(C(=O)c3ccco3)CC1)C2`, the result was inactive.

With `CCOc1ccc(C(CN2CCOCC2)C(C)=O)cc1OC` (configuration not stated), the call was inactive. Consider `COc1cc(OC)c2c(-c3cccc(-c4ccc(OC)c(F)c4)c3)cc(=O)oc2c1`, for which the result was inactive. For `N#Cc1ccc(-c2ccc(C3[C@@H]4CN(C(=O)C5CC5)C[C@H]3N4)cc2)cc1` (some centres not stated), the call was inactive. The entry for `Cc1ccc(-c2csc3ncnc(Sc4nnc(CN5CCCCCC5=O)o4)c23)cc1` is “inactive”; for `O=C(Nc1ccccc1)NN(C(=O)CCl)c1ccccc1` it is “inactive”; for `O=C(c1cc([N+](=O)[O-])ccc1N1CCOCC1)N1CCN(c2ccccc2)CC1` it is “inactive”. Consider `COc1ccc(C2=NNC(=Nc3cc(S(=O)(=O)N(C)C)ccc3C)SC2)c(OC)c1`, for which the call was inactive. As for `C=C(C)c1nc(Oc2ccccc2)nc(Oc2ccccc2)n1`, the call was inactive. The entry for `CCN(CC)S(=O)(=O)c1cc(NC(=O)Cn2ncc(Cl)c(Cl)c2=O)ccc1C` is “inactive”.

The record behind these values is PubChem BioAssay.
